Test [1] concerns the target human Retinoid X Receptor beta (RXRb), RXRB (gene 6257) (UniProt P28702). In words: ATG_RXRb_TRANS: Attagene TRANS-FACTORIAL HepG2 Assay for human Retinoid X Receptor beta (RXRb) (AID 2283013; active means hit-call score of the fitted dose curve at least 0.9, where 1 is the maximum). In a few lines: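 Multiplexed TRANS reporter assay in HepG2; 24 h dosing; reporter mRNA by RT-PCR/CE fluorescence; gain-of-signal relative to DMSO.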
Read-out in test [2]: E-selectin (Homo sapiens) (UniProt P16581)
Kind of test: BSK_3C_Eselectin: BioMAP Diversity Plus: 3C Assay for Eselectin Biomarker Activity (AID 2283015).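 On outcome: cell surface E-selectin protein quantified by ELISA 24 h after dosing.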 The conditions noted are these: primary human endothelial cells (HUVEC); actives raise or lower the signal. In a few lines:
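Human vascular endothelium from umbilical vein is exposed to test chemicals for 24 h. E-selectin levels are read by ELISA and compared with DMSO controls.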

Read-out in test [3]: Interleukin-1 alpha (IL1a), IL1A (gene 3552)
In words: BSK_BE3C_IL1a: BioMAP Diversity Plus: BE3C Assay for Interleukin-1 alpha (IL1a) Biomarker Activity (AID 2283016). The settings on record: primary human bronchial epithelial cells; actives raise or lower the signal. In a few lines: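 Cultures of primary human bronchial epithelial cells receive test chemical. After 24 h, IL-1a is quantified by ELISA, while parallel wells are fixed in TCA and SRB-stained for total protein. Changes in either direction are fitted relative to DMSO.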

Read-out in test [4]: Monocyte Chemoattractant Protein-1 (MCP1), CCL2 (gene 6347)
In words: BSK_3C_MCP1: BioMAP Diversity Plus: 3C Assay for Monocyte Chemoattractant Protein-1 (MCP1) Biomarker Activity (AID 2283017). The settings on record: primary human endothelial cells (HUVEC); actives raise or lower the signal. In a few lines:
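Endothelial cells from human umbilical vein are dosed with chemical, cultured 24 h, then assayed for MCP-1 by ELISA; both increases and decreases are modelled against DMSO controls.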

Read-out in test [5]: Monocyte Chemoattractant Protein-1 (MCP1), CCL2 (gene 6347)
Kind of test: BSK_4H_MCP1: BioMAP Diversity Plus: 4H Assay for Monocyte Chemoattractant Protein-1 (MCP1) Biomarker Activity (AID 2283018). The conditions noted are these: primary human endothelial cells (HUVEC); actives raise or lower the signal. In a few lines: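 Readout: MCP-1 ELISA on compound-treated HUVEC, sampled 24 h post-dosing. Baseline and negative control DMSO; bidirectional fit. Overt toxicity checked alongside by sulforhodamine B protein staining at time of biomarker measurement.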

Read-out in test [6]: Human Leukocyte Antigen - DR isotype (HLADR), HLA-DRA (gene 3122)
In words: BSK_3C_HLADR: BioMAP Diversity Plus: 3C Assay for Human Leukocyte Antigen - DR isotype (HLADR) Biomarker Activity (AID 2283019).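 On outcome: ELISA of cell-surface HLA-DR on HUVEC 24 h after dosing.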 The settings on record: primary human endothelial cells (HUVEC); actives raise or lower the signal. In a few lines: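 Endothelial cells from human umbilical vein are treated with test chemical; after 24 h, HLA-DR levels are measured by ELISA. Data are fitted in both directions using DMSO as the baseline.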

Read-out in test [7]: Interleukin-8 (IL8), CXCL8 (gene 3576)
In words: BSK_3C_IL8: BioMAP Diversity Plus: 3C Assay for Interleukin-8 (IL8) Biomarker Activity (AID 2283020). The settings on record: primary human endothelial cells (HUVEC); actives raise or lower the signal. In a few lines: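 Human vascular endothelial cells (umbilical vein) in the 3C system; IL-8 level detected by ELISA at 24 h post-dose, with DMSO as baseline.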

Read-out in test [8]: Monokine induced gamma interferon (MIG), CXCL9 (gene 4283)
In words: BSK_3C_MIG: BioMAP Diversity Plus: 3C Assay for Monokine induced gamma interferon (MIG) Biomarker Activity (AID 2283021).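 On AC50: MIG protein level measured by immunoassay in the treated endothelial cultures.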 The conditions noted are these: primary human endothelial cells (HUVEC); actives raise or lower the signal. In a few lines:
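After 24 h of treatment, human umbilical vein endothelial cultures (3C system) had their MIG biomarker level determined by ELISA, with DMSO serving as negative control.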

Test [9] can be described thus: BSK_3C_SRB: Viability Assessment in the BioMAP Diversity Plus: 3C Assay (AID 2283023).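 Further: fitted both ways against DMSO so a hit may be signal rise or drop.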 The conditions noted are these: primary human endothelial cells (HUVEC). In a few lines: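 Cells were dosed with chemical, cultured 24 h, fixed with 10% TCA, stained with 0.1% SRB and read at 560 nm. Human umbilical vein endothelium was used; DMSO served as negative control and baseline.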

Read-out in test [10]: Matrix Metallopeptidase 1 (MMP1), MMP1 (gene 4312)
Kind of test: BSK_BE3C_MMP1: BioMAP Diversity Plus: BE3C Assay for Matrix Metallopeptidase 1 (MMP1) Biomarker Activity (AID 2283024). The conditions noted are these: primary human bronchial epithelial cells; actives raise or lower the signal. In a few lines: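 Dose cells, wait 24 h, run MMP1 ELISA; cells are human bronchial epithelial primaries. Both increases and decreases relative to DMSO counted.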

Test [11] can be described thus: BSK_3C_Vis: BioMAP Diversity Plus: 3C Assay for Morphology Visualization (AID 2283025).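 Further: fitted both ways so gain or loss versus DMSO counts.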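 On AC50: light microscopy image of cell morphology used as background control.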 The settings on record: primary human endothelial cells (HUVEC). In a few lines:
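Endothelial cells from human umbilical vein were treated with test chemicals for 24 h and inspected by light microscopy for changes in cell conformation.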

Test [12] in a line: BSK_4H_SRB: Viability Assessment in the BioMAP Diversity Plus: 4H Assay (AID 2283027).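 Further: cells exposed to compound for 24 h before staining.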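 On AC50: curves fitted both ways versus DMSO so AC50 may be loss or gain.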 The settings on record: primary human endothelial cells (HUVEC). In a few lines:
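Absorbance at 560 nm of SRB-stained total protein served as the viability read-out in confluent primary human umbilical vein endothelium 24 h after chemical treatment. Curves were fitted bidirectionally against DMSO as negative control.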

The nature of test [13]: BSK_BE3C_SRB: Viability Assessment in the BioMAP Diversity Plus: BE3C Assay (AID 2283028).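 On AC50: fitted both ways so AC50 may mark signal gain or loss versus DMSO.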 The conditions noted are these: primary human bronchial epithelial cells. In a few lines:
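Overt cytotoxicity was assessed as total protein in confluent human primary bronchial epithelial cultures 24 h after chemical addition, using 0.1% sulforhodamine B staining read at 560 nm.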

Read-out in test [14]: Thrombomodulin, THBD (gene 7056)
In words: BSK_3C_Thrombomodulin: BioMAP Diversity Plus: 3C Assay for Thrombomodulin Biomarker Activity (AID 2283029). The settings on record: primary human endothelial cells (HUVEC); actives raise or lower the signal. In a few lines: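 Thrombomodulin ELISA, human primary HUVEC, 24 h post-dose; data fitted in both directions relative to DMSO.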

Read-out in test [15]: Urokinase-type plasminogen activator receptor (uPAR), PLAUR (gene 5329)
In words: BSK_4H_uPAR: BioMAP Diversity Plus: 4H Assay for Urokinase-type plasminogen activator receptor (uPAR) Biomarker Activity (AID 2283030). The conditions noted are these: primary human endothelial cells (HUVEC); actives raise or lower the signal. In a few lines: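 Chemicals are dosed onto human vascular endothelial primary cells (umbilical vein). After 24 h, uPAR is read by ELISA. Gain or loss of signal is fitted relative to DMSO.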

Read-out in test [16]: Vascular endothelial growth factor receptor 2 (Homo sapiens) (UniProt P35968)
In words: BSK_4H_VEGFRII: BioMAP Diversity Plus: 4H Assay for Vascular endothelial growth factor receptor 2 (VEGFR2) Biomarker Activity (AID 2283031).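 On AC50: cell-surface VEGFR2 protein level quantified by ELISA.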 The settings on record: primary human endothelial cells (HUVEC); actives raise or lower the signal. In a few lines:
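VEGFRII levels on human vascular endothelial primary cells were determined by ELISA at 24 hours post-dosing, with gain- or loss-of-signal fitted against DMSO controls.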

Test [17] has as its target human Thyroid Receptor alpha (THRa1), THRA (gene 7067) (UniProt P10827). In words: ATG_THRa1_TRANS: Attagene TRANS-FACTORIAL HepG2 Assay for human Thyroid Receptor alpha (THRa1) (AID 2283014; active means hit-call score of the fitted dose curve at least 0.9, where 1 is the maximum). In a few lines: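 First, HepG2 cells receive multiple GAL4-UAS reporter units and the chimeric receptor. They are then dosed for 24 h, after which RNA is reverse-transcribed, amplified, labelled, HpaI-cut and sized by capillary electrophoresis; gain relative to DMSO is scored.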

Read-out in test [18]: Pselectin, SELP (gene 6403)
In words: BSK_4H_Pselectin: BioMAP Diversity Plus: 4H Assay for Pselectin Biomarker Activity (AID 2283026). The conditions noted are these: primary human endothelial cells (HUVEC); actives raise or lower the signal. In a few lines:
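Human vascular endothelium from umbilical vein; P-selectin measured by ELISA at 24 h post-dose, with cytotoxicity checked by sulforhodamine B total-protein staining in parallel cultures (0.1% SRB after 10% TCA fixation, read at 560 nm).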

For test [19], the target named is human Vitamin D Receptor (VDR), VDR (gene 7421) (UniProt P11473). Kind of test: ATG_VDR_TRANS: Attagene TRANS-FACTORIAL HepG2 Assay for human Vitamin D Receptor (VDR) (AID 2283022; active means hit-call score of the fitted dose curve at least 0.9, where 1 is the maximum). In a few lines:
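Fluorescence of labelled reporter cDNA fragments, resolved by capillary electrophoresis, gives mRNA induction after 24 h treatment of HepG2 cells carrying transfected Gal4-fusion reporter units. Activity is fitted in the positive direction with DMSO as baseline.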

Results filed as inconclusive are left out. Active and inactive are the calls of the source. How the source made its calls, unless noted: active means hit-call score of the fitted dose curve at least 0.9, where 1 is the maximum; inactive means score below 0.9.

Sequence of human Thyroid Receptor alpha (THRa1), THRA (gene 7067) (P10827 whole entry, looked up, the tested form may be a part): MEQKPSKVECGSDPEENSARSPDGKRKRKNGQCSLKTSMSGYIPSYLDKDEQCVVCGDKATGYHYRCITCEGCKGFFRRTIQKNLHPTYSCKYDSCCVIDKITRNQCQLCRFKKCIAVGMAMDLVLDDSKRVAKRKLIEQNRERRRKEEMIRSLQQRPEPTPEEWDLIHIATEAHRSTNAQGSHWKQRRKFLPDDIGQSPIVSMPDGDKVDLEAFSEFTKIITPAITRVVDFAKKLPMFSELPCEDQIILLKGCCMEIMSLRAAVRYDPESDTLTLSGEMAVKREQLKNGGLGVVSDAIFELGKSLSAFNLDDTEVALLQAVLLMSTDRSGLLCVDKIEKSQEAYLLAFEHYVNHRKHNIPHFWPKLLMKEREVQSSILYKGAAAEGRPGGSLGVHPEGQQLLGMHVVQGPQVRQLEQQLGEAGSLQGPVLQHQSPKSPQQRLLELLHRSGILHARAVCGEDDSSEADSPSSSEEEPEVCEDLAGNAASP
Sequence of human Retinoid X Receptor beta (RXRb), RXRB (gene 6257) (P28702 whole entry, looked up): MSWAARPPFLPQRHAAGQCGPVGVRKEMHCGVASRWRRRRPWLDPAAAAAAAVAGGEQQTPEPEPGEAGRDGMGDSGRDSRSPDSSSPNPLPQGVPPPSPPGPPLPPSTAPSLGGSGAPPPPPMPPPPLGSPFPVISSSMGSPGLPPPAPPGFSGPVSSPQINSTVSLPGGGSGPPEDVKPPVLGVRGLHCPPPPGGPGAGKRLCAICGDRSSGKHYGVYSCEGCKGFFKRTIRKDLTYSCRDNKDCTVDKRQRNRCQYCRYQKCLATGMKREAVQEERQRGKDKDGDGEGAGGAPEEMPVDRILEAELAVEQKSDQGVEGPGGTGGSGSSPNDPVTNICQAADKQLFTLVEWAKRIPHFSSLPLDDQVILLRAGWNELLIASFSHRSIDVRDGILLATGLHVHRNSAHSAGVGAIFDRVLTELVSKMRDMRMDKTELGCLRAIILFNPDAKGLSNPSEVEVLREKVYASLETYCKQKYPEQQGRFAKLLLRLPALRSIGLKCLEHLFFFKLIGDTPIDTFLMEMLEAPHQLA
Sequence of E-selectin (Homo sapiens) (P16581 whole entry, looked up): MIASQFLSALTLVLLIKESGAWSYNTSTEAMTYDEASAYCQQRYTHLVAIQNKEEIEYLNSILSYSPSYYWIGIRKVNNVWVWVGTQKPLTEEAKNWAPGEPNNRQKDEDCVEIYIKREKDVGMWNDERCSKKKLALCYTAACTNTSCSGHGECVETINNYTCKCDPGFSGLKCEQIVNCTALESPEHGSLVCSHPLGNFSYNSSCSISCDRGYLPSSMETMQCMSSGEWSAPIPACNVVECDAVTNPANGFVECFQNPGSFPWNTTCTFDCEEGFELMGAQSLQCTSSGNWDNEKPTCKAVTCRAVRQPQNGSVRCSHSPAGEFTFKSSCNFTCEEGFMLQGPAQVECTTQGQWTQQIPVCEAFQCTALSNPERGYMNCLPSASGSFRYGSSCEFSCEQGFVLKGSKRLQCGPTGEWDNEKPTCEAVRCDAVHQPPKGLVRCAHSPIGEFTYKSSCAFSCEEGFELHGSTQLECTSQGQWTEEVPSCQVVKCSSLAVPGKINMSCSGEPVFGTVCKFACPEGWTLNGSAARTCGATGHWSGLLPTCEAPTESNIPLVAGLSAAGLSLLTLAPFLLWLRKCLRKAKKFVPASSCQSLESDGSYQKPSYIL
Sequence of human Vitamin D Receptor (VDR), VDR (gene 7421) (P11473 whole entry, looked up, the tested form may be a part): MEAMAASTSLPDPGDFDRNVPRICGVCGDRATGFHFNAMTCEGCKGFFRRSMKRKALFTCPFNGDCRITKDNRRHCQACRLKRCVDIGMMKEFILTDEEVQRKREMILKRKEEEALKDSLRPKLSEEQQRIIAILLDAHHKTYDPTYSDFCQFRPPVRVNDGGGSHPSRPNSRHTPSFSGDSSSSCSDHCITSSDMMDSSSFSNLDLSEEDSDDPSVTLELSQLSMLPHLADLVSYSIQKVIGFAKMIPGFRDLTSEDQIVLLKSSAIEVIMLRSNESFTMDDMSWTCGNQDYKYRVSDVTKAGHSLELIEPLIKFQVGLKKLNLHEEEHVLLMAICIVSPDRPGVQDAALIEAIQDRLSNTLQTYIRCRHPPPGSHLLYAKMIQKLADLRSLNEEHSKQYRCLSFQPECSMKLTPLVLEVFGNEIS

`CCCCCCCCn1sccc1=O`: the AC50 was 15.4 µM (active) in test [1]; 12.6 µM (active) in [2]; 8.59 µM (active) in test [3]; 9.73 µM (active) in [4]; 8.07 µM (active) in test [5]; 5.11 µM (active) in test [6]. In addition, the AC50 is 12.4 µM (active) in [7]; 11.6 µM (active) in [8]; 20.8 µM (active) in test [9]; 15.1 µM (active) in [10]; 12.9 µM (active) in test [11]; 21 µM (active) in test [12]. The AC50 is 12.8 µM (active) in [13], 5.76 µM (active) in test [14] and 10.5 µM (active) in test [15]. Besides, the result in test [16] was inactive.

As for `CN(C)[C@@H]1C(=O)C(C(N)=O)=C(O)[C@@]2(O)C(=O)C3=C(O)c4c(O)cccc4[C@@](C)(O)[C@H]3C[C@@H]12`, the molecule was classed as inactive in [17], in [2], in test [3], in test [4], in test [5] and in [6]. For the same molecule, the outcome in test [7], in [8], in test [9], in test [10], in test [11] and in [18] was inactive. In addition, the outcome in [12], in test [13], in test [14], in test [15] and in test [16] was inactive.

Turning to `Nc1cc(Cl)cc(C(=O)O)c1Cl`, the outcome in [17], in test [2], in test [3], in test [4], in test [5] and in [6] was inactive. Besides, the outcome in [7], in [8], in [9], in [10], in test [11] and in [18] was inactive. Also, the result in test [12], in [13], in test [14], in [15] and in [16] was inactive.

On to `c1ccc(C2CO2)cc1` (stereo not drawn), for which the result in test [2], in test [3], in test [4], in test [5], in test [6] and in [7] was inactive. Moreover, the outcome in test [8], in test [9], in [10], in test [11], in test [18] and in test [12] was inactive. Further, the outcome in test [13], in [14], in test [15] and in test [16] was inactive.

On to `Clc1ccc(C(c2ccc(Cl)cc2)C(Cl)(Cl)Cl)cc1`, for which the outcome in test [1], in test [17], in [3], in test [19], in test [10] and in test [13] was inactive. Further, the result in test [14] was inactive. Further, the AC50 is 29.2 µM (active) in test [2]; 26.9 µM (active) in test [4]; 25.8 µM (active) in [6]; 22.7 µM (active) in test [7]; 34.5 µM (active) in test [8]; 28.5 µM (active) in test [9]. For the same molecule, the AC50 in test [11] is 37.3 µM (active); in [18], 14.9 µM (active); in test [12], 30.5 µM (active); in test [15] it was 31 µM (active); in test [16], 25.8 µM (active).

For `Cc1ccc(N)cc1`, the result in [1], in test [17], in test [2], in [3], in test [4] and in test [5] was inactive. Further, the outcome in [6], in test [7], in [8], in [9], in test [10] and in test [11] was inactive. Besides, the result in [12], in test [13], in [14], in test [15] and in [16] was inactive.

With `CCOC(=O)[C@]1(c2ccccc2)Oc2ccccc2[C@@H]1N`, the outcome in [17], in test [2], in [3], in test [5], in test [8] and in test [19] was inactive. Also, the outcome in test [10], in test [12], in test [13], in [14] and in [16] was inactive. Further, the AC50 is 13.4 µM (active) in test [4]; 27.6 µM (active) in [6]; 20 µM (active) in test [7]; 24.7 µM (active) in test [9]; 39 µM (active) in test [11]; 10.3 µM (active) in test [15].

The values are drawn from PubChem BioAssay (EPA / NIEHS).
